Among the data in PubChem BioAssay (EPA / NIEHS) are AC50 and outcome values, retold here.

One experiment has as its system SERPINA7 (gene 6906). The experiment can be described thus: CCTE_GLTED_hTBG: CCTE's human Thyroxine-binding Globulin (TBG) Inhibition Assay, Great Lakes Toxicology and Ecology Division (GLTED) Lab (AID 2284343).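 Also: active chemicals lower fluorescence versus DMSO baseline by displacing probe.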 The method, boiled down:
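Steps: combine TBG with chemical; incubate 2 hours so that disruptors release ANSA; record fluorescence (380 ex, 475 em). Loss of signal was fitted against DMSO controls.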

The subject of a further experiment is IYD (gene 389434). The experiment can be described thus: CCTE_GLTED_hIYD: CCTE's human Iodotyrosine Deiodinase (xIYD) Inhibition Assay, Great Lakes Toxicology and Ecology Division (GLTED) Lab (AID 2284317).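 Also: cell-free human IYD enzyme made in baculovirus insect cells; iodide freed from monoiodotyrosine measured by cerium arsenite color change at 420 nm.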 The method, boiled down:
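Iodide liberated from monoiodotyrosine by baculovirus-expressed human IYD over 3 h was determined colorimetrically (Sandell-Kolthoff, 420 nm) after Dowex separation; inhibition is loss of signal versus DMSO.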

Experiment [1] can be described thus: IUF_NPC4_neurite_area_120hr: Leibniz Research Institute for Environmental Medicine (IUF) 120-hour Neuronal Morphology Assay for Neurite Area (NPC4) (AID 2284305). In short, it runs like this:
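hNPC spheres on PDL/laminin, N2 medium, 37C/5% CO2; dosed day 0, half-medium refresh day 3; fixed 120 h; TUBB3/Hoechst ICC, high-content imaging; neurite area = mean pixels per neuron (nuclei excluded); DMSO baseline, max 0.1%.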

The nature of experiment [2]: IUF_NPC2-5_cytotoxicity_120hr: Cytotoxicity Assessment at 120 hours in the Leibniz Research Institute for Environmental Medicine (IUF) Neural Progenitor Cell Migration and Differentiation Assay (NPC2-5) (AID 2284307). The method, boiled down:
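Membrane-integrity loss measured as LDH activity in medium supernatant via resazurin-to-resorufin fluorescence after 120 h exposure. hNPC spheres from GW 16-19 fetal cortex differentiated on poly-D-lysine/laminin, 37C, medium half-refreshed day 3; seven concentrations, DMSO max 0.1%.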

Experiment [3] can be described thus: IUF_NPC2-5_cell_number_120hr: Cell Number Assessment at 120 hours in the Leibniz Research Institute for Environmental Medicine (IUF) Neural Progenitor Cell Migration and Differentiation Assay (NPC2-5) (AID 2284308; active = hit-call score of the fitted dose curve at least 0.9, where 1 is the maximum; inactive = score below 0.9;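 also: count of Hoechst-stained nuclei in migration zone around plated human neural progenitor spheres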). The method, boiled down: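 Counting of all Hoechst-stained nuclei in the migration area at 120 h, versus DMSO control. Primary hNPC spheres differentiated on poly-D-lysine/laminin in N2 medium at 37C, dosed from day 0 (7 concentrations, DMSO ≤0.1%), half-refed day 3.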

The nature of experiment [4]: IUF_NPC2-5_viability_120hr: Viability Assessment at 120 hours in the Leibniz Research Institute for Environmental Medicine (IUF) Neural Progenitor Cell Migration and Differentiation Assay (NPC2-5) (AID 2284312; active = hit-call score of the fitted dose curve at least 0.9, where 1 is the maximum; inactive = score below 0.9). In short, it runs like this:
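Human fetal neural progenitor spheres (0.3 mm) plated on poly-D-lysine/laminin in N2 differentiation medium, exposed 120 h with half-medium refresh at day 3. Viability by alamar blue resazurin fluorescence; 7 concentrations, DMSO max 0.1%.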

A short description of experiment [5]: CCTE_Mundy_HCI_iCellGluta_NOG_NeuriteLength: CCTE's Neurite Outgrowth Assay in iCellGluta cells for Neurite Length, Mundy Lab (AID 2284318). The method, boiled down: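 Automated high-content imaging of betaIII-tubulin (Alexa Fluor-488) and Hoechst-stained cells gave neurite length, normalized to the DMSO baseline.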
The nature of experiment [6]: CCTE_Deisenroth_5AR_NBTE_donor: CCTE's 5alpha-reductase NanoBRET Target Engagement Assay […], Deisenroth Lab (AID 2284319; active = hit-call score of the fitted dose curve at least 0.9, where 1 is the maximum; inactive = score below 0.9). To be noted: actives raise or lower the signal. The method, boiled down:
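In this secondary endpoint, donor luminescence from SRD5A2-NanoLuc in transfected HEK293T flags artifacts. Test chemical (10 nM - 29.9 uM) is present five hours, tracer the last two; mock-tracer wells run plate-matched; data fitted bidirectionally against DMSO.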
For orientation: BRET reads energy transfer from a luciferase to a nearby fluorophore.

Experiment [7] in a line: CCTE_Deisenroth_5AR_NBTE_acceptor: CCTE's 5alpha-reductase NanoBRET Target Engagement Assay - Autofluorescence Screen, Deisenroth Lab (AID 2284321; active = hit-call score of the fitted dose curve at least 0.9, where 1 is the maximum; inactive = score below 0.9;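 also: compound fluorescence in the acceptor channel under 460 nm excitation flags autofluorescence artifacts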). To be noted: actives raise or lower the signal. The method, boiled down:
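Acceptor-channel fluorescence flags artifacts, with excitation fixed at 460 nm. Nominal 100 uM chemical samples were read in triplicate runs, and signal changes were fitted in both directions relative to DMSO.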

The subject of the next experiment is SRD5A2 (gene 6716). The experiment can be described thus: CCTE_Deisenroth_5AR_NBTE_ratio: CCTE's 5alpha-reductase NanoBRET Target Engagement Assay - Ratio, Deisenroth Lab (AID 2284322; active = hit-call score of the fitted dose curve at least 0.9, where 1 is the maximum; inactive = score below 0.9). Conditions: actives raise or lower the signal. In short, it runs like this:
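SRD5A2-NanoLuc HEK293T; cmpd 10 nM-29.9 uM, 3 h preinc + testosterone tracer 2 h; NanoBRET ratio 650/460; bidirectional fit vs DMSO.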

A short description of experiment [8]: CCTE_Mundy_HCI_iCellGluta_NOG_NeuronCount: CCTE's Neurite Outgrowth Assay in iCellGluta cells for Neuron Count, Mundy Lab (AID 2284340).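 Also: cells fixed about 48 h after compound addition.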 The method, boiled down:
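Neuron count read by automated high-content imaging of Hoechst 33342 and betaIII-tubulin/Alexa Fluor-488 labelling in human iPSC glutamatergic neurons. Activity fitted relative to DMSO.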

Experiment [9] can be described thus: CCTE_Mundy_HCI_iCellGluta_NOG_NeuriteCount: CCTE's Neurite Outgrowth Assay in iCellGluta cells for Neurite Count, Mundy Lab (AID 2284342).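 Also: chemical exposure about 48 hours starting 2 hours after plating.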
The nature of experiment [10]: TAMU_PeakParms_SingleDonor1434_Asystole: Texas A&M University (TAMU) 1.5-hr Human Induced Pluripotent Stem Cell (iPSC)-derived Cardiomyocytes Calcium (Ca+2) Flux Assay for Cardiotoxicity: Asystole (quiescence of beating) (AID 2284328). In short, it runs like this: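 Donor 1434 iPSC-cardiomyocytes exposed 90 min at 37C, 5% CO2, to 0.2, 1, 10 and 100 uM in 0.5% DMSO. Ca2+ dye fluorescence gave average peak frequency; POD is EC95, a 95% beat-rate drop versus controls.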

Experiment [11] in a line: CCTE_Deisenroth_H295R-HTRF_384WELL_ESTRADIOL: CCTE's H295R-HTRF Assay Evaluation of Estradiol Concentration, Deisenroth Lab (AID 2284361; active = hit-call score of the fitted dose curve at least 0.9, where 1 is the maximum; inactive = score below 0.9). To be noted: actives raise or lower the signal. In short, it runs like this:
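Estradiol secreted into medium by H295R adrenocortical cells, quantified by HTRF after 48 h dosing over a nine-point 0.001 - 100 uM final range; gain or loss versus DMSO. Parallel ATP-luminescence viability readout; n=5 experiments.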

Experiment [12] can be described thus: CCTE_Deisenroth_H295R-HTRF_384WELL_TESTOSTERONE: CCTE's H295R-HTRF Assay Evaluation of Testosterone Concentration, Deisenroth Lab (AID 2284373; active = hit-call score of the fitted dose curve at least 0.9, where 1 is the maximum; inactive = score below 0.9). To be noted: actives raise or lower the signal. The method, boiled down: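 Testosterone secreted into medium was quantified by direct HTRF immunoassay after a 48 h treatment of H295R adrenocortical cells (nine concentrations, 0.001–100 uM final). Gain or loss fitted relative to DMSO; CellTiter-Glo viability read on same plates.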
For orientation: In TR-FRET formats the signal depends on donor and acceptor labels being close together.

A short description of experiment [13]: VALA_TUBHUV_Antagonist_CellCount: Viability Assessment in the VALA Sciences human Umbilical Vein Endothelial Tubule Formation (TUBHUV) Antagonism Assay (AID 2284310). In short, it runs like this: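 Read-out is imaged cell count after nuclear and CD31 staining, fitted against 0.1% DMSO vehicle. Compounds were added for 3 days, in 10 ng/ml VEGF assay medium, to HUVEC–HDF co-cultures pre-grown 3 days.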

Experiment [14] in a line: VALA_MIGHUV2_WoundArea: VALA Sciences human Umbilical Vein Endothelial Cell Migration (MIGHUV) Assay, Area of Scratch Wound after Recovery (AID 2284316). The method, boiled down: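 Wound-area endpoint read by fluorescence imaging of Hoechst-stained nuclei after a 24 h recovery period following scratch of HUVEC monolayers (9000 cells/well). Chemicals dosed within 30 min post-scratch, triplicate 6-point series, 0.1% DMSO vehicle; Cytochalasin D positive control.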

Experiment [15] is described as follows: VALA_MIGHUV1_ScratchOnly_CellCount: Viability Assessment in the VALA Sciences human Umbilical Vein Endothelial Cell Migration (MIGHUV) Assay, Scratch Wound Inhibited Recovery (AID 2284327). The method, boiled down: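 Hoechst-stained nuclei in the scratch wound were counted by high-content imaging after a 24 h recovery period. Scratched HUVEC monolayers received 6-point concentration series, triplicate, in 0.1% DMSO, fit against DMSO.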

The nature of experiment [16]: VALA_MIGHUV1_ScratchOnly_WoundArea: VALA Sciences human Umbilical Vein Endothelial Cell Migration (MIGHUV) Assay, Area of Scratch Wound Inhibited Recovery (AID 2284336). In short, it runs like this: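 Wound area remaining after 24 h recovery imaged by Hoechst nuclear fluorescence in scratched HUVEC cultures, chemicals added within 30 min of scratching across a 6-point series. Gain of signal fitted against 0.1% DMSO; cytochalasin D positive control.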

Experiment [17] can be described thus: VALA_TUBIPS_Agonist_CellCount: Viability Assessment in the VALA Sciences human iPS-derived Endothelial Tubule Formation (TUBIPS) Agonism Assay (AID 2284338).

Records with an inconclusive call do not appear. Calls of active or inactive are those of the source. The calls were made as follows, unless noted: active = hit-call score of the fitted dose curve at least 0.9, where 1 is the maximum; inconclusive = response in the unintended direction; inactive = score below 0.9.

In the case of `CCCCC(O)(Cn1cncn1)c1ccc(Cl)cc1Cl` (stereo unspecified), the AC50 – broadly, the concentration giving half of the maximal activity seen – in the experiment on SERPINA7 (gene 6906) is 11.3 µM (active).

For the molecule `CC(C)NC(=O)N1CC(=O)N(c2cc(Cl)cc(Cl)c2)C1=O`, in the experiment on IYD (gene 389434), the molecule was called inactive.

Take `COP(=S)(OC)SCn1nnc2ccccc2c1=O`: the molecule was classed as inactive in experiment [1], in [2], in experiment [3], in experiment [4], in experiment [6] and in experiment [7]. Further, the outcome with SRD5A2 (gene 6716) was inactive. In addition, the AC50 in experiment [5] is 21.9 µM (active); in experiment [8], 24.4 µM (active); in experiment [9] it was 24.4 µM (active).

With `CC(C)Oc1cccc(NC(=O)c2ccccc2C(F)(F)F)c1`, the result in the experiment with IYD (gene 389434) was inactive. For the same molecule, in the experiment on SERPINA7 (gene 6906), the AC50 is 50 µM (active).

On to `CCCCC(C#N)(Cn1cncn1)c1ccc(Cl)cc1` (stereo unspecified), for which the outcome in experiment [10], in experiment [11] and in [12] was inactive.

For `Cn1c(-c2ccccc2)cc(-c2ccccc2)[n+]1C`, the call in the experiment with SERPINA7 (gene 6906) was inactive.

As for `OC(c1ccc(Cl)cc1)(c1ccc(Cl)cc1)C(Cl)(Cl)Cl`, the AC50 with IYD (gene 389434) was 100 µM (active); in the experiment on SERPINA7 (gene 6906), 5.3 µM (active).

Take `CCCN(CC)CC1COC2(CCC(C(C)(C)C)CC2)O1` (stereo unspecified): the result with SERPINA7 (gene 6906) was inactive.

As for `CCCCOCN(C(=O)CCl)c1c(CC)cccc1CC`, the AC50 in the experiment on SERPINA7 (gene 6906) is 19.1 µM (active).

Regarding `CC1(C)C(C=C(Cl)Cl)C1C(=O)OC(C#N)c1cccc(Oc2ccccc2)c1` (stereo unspecified), the call in experiment [1], in [2], in [3], in experiment [4], in experiment [5] and in [8] was inactive.

For the molecule `CS(=O)(=O)c1ccc(C(=O)C2C(=O)CCCC2=O)c([N+](=O)[O-])c1`, the molecule was called inactive in experiment [2], in [3], in experiment [4], in experiment [5] and in experiment [9].

As to `CC(C)(C)C(=O)C(Oc1ccc(Cl)cc1)n1cncn1` (stereo unspecified), the molecule was called inactive in experiment [2], in experiment [3], in experiment [4], in [5], in experiment [8] and in [9]. For the same molecule, the call in [11] was inactive. Also, the AC50 in experiment [12] is 8.94 µM (active).

Take `COCc1cnc(C2=NC(C)(C(C)C)C(=O)N2)c(C(=O)O)c1` (stereo unspecified): the molecule was classed as inactive in experiment [13], in experiment [14], in [15], in experiment [16] and in [17].

For `CN/C(=N\[N+](=O)[O-])NCc1cnc(Cl)s1`, the AC50 in experiment [1] is 10 µM (active). In addition, the call in experiment [2], in [3], in [4], in [5], in experiment [8] and in experiment [9] was inactive.

`Cc1c(COC(=O)[C@@H]2[C@H](/C=C(\Cl)C(F)(F)F)C2(C)C)cccc1-c1ccccc1`: the result in experiment [1], in [2], in experiment [3] and in experiment [4] was inactive. Moreover, the AC50 in experiment [5] is 10.8 µM (active); in experiment [8], 12.8 µM (active); in [9], 10.6 µM (active).

For the molecule `C=C(C)CN(CC)c1c([N+](=O)[O-])cc(C(F)(F)F)cc1[N+](=O)[O-]`, the call in [1], in experiment [2], in [3] and in experiment [4] was inactive. Also, the AC50 in experiment [5] was 22.1 µM (active); in experiment [8], 31.1 µM (active); in [9] it was 26.5 µM (active); with SERPINA7 (gene 6906) it was 8.89 µM (active).

On to `CCC(C)n1c(=O)[nH]c(C)c(Br)c1=O` (stereo unspecified), for which the outcome in the experiment with IYD (gene 389434) was inactive.

Take `N#CN=C1SCCN1Cc1ccc(Cl)nc1`: the result in experiment [1], in experiment [2], in experiment [3], in experiment [4], in experiment [5] and in experiment [8] was inactive. Moreover, the outcome in experiment [9] was inactive.
